Bioassay records: PubChem BioAssay, National Center for Advancing Translational Sciences (NCATS)
The list is not random: actives were taken first. Their share in the collection is about 7.3%.
HCMV inh = blocks human cytomegalovirus replication; HFF cells, HCMV-luciferase reporter, 72 h; stronger effect = lower value; activity change, negative = inhibition, % at 57.5 µM; actives 4.5% (n = 410,000); in the data active = activity change below about -60%; inconclusive = no clear call, values can overlap the other calls; inactive = above about -39%
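Screen run at 2 compound doses on HFFs infected with reporter HCMV, MOI 1 PFU/cell. Luciferase activity from cell lysates at 72 h post infection gave inhibition relative to buffer-only and Salinomycin wells.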
VACV mCherry inh = inhibitors of vaccinia virus infection (mCherry reporter signal); Potency, µM (doses to about 36.5 µM), hits mostly inhibitors; actives 0.63% (n = 310,000); Vaccinia virus mCherry reporter infection, fluorescence; calls by dose curve; tested in A549 cells; note: nearly all actives have a fitted effect of over 35% in size
FMDV inh = foot and mouth disease virus antiviral activity; FMDV antiviral cell-based qHTS; Potency, µM (titrated, usually from 57.9 µM), actives largely listed as inhibitors; AID 1159524; actives 1.2% (n = 410,000); calls by dose curve; tested in HEK293T cells; note: read-out not given here; nearly all actives have a fitted effect of over 45% in size
VACV Venus inh = inhibitors of vaccinia virus (Venus reporter). Vaccinia virus Venus reporter expression, fluorescence. Potency, µM (doses to about 36.5 µM), usual class: inhibitors. actives 0.46% (n = 330,000). AID 720580; calls by dose curve; tested in A549 cells; note: nearly all actives have a fitted effect of over 30% in size
HCV inh = inhibitors of hepatitis C virus infection. Huh7.5.1 HCVcc-Cre infection, luciferase reporter, 44 h. actives 3.4% (n = 340,000). Potency, µM (top dose mostly 41.8 µM), actives largely listed as inhibitors; active = well fitted inhibition curve with a large enough effect; inconclusive = small, poorly fitted or top-dose-only effect, or another doubt; inactive = no such curve, though single readings can be large or run the other way
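Infectious HCV cell culture screen: compound-treated cells (1,000/well, pre-plated 4 h) are infected with HCVcc-Cre at roughly 0.5 moi and grown 44 h. Infection is quantified by luciferase signal after 15 min substrate incubation at room temperature.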
Large screens that a line does not name were inactive.

CCN(CC)S(=O)(=O)c1ccc(-c2nnc(SCC(C)=O)o2)cc1	none (no result: VACV mCherry inh, VACV Venus inh)
C=CCN1C(=O)/C(=C/c2ccc(OC(C)=O)c(OCC)c2[N+](=O)[O-])SC1=S	HCMV inh -98.7, FMDV inh inconclusive, HCV inh inconclusive
Cc1ccc(NS(=O)(=O)c2ccc(-c3cc(C)no3)cc2)c(Br)c1	none (no result: HCV inh)
CCc1ccc(-n2c(SCc3ccccc3F)nc3[nH]ncc3c2=O)cc1	FMDV inh inconclusive (no result: HCV inh)
Cc1cc(NC(=O)c2ccccc2C)n(-c2cccc(F)c2)n1	HCMV inh inconclusive
O=C(NCCc1ccccc1)c1ccc2c(c1)OCCCO2	HCMV inh -93, FMDV inh 1.1µM
O=Cc1cnc(N2CCN(Cc3ccccc3)CC2)s1	HCMV inh -63.5
CCC(=O)NC(c1cccs1)c1cc([N+](=O)[O-])c2cccnc2c1O (configuration not stated)	HCMV inh -80.8, VACV mCherry inh inconclusive, VACV Venus inh inconclusive, HCV inh inconclusive
COc1ccc(-c2csc(Nc3ncccc3C)n2)cc1OC	HCV inh 2.24µM (no result: VACV mCherry inh)
Ic1ccccc1CN[C@@H]1C2CCN(CC2)[C@@H]1C(c1ccccc1)c1ccccc1	HCMV inh -98.6, VACV mCherry inh inconclusive, FMDV inh inconclusive, VACV Venus inh inconclusive, HCV inh inconclusive
CCCOc1ccc(/C=C/C(=O)NC2CCCCC2)cc1OC	HCV inh inconclusive
CCC1=C(OC(=O)N(CC)CC)N2C(=O)OC(=NCc3ccccc3)[C@]2(C)[C@H]2C1=CC[C@H]1C(=O)N(CC(=O)OC)C(=O)[C@H]12	HCMV inh -62
CCOc1ccccc1NC(=O)CSc1nc2c(oc3ccccc32)c(=O)n1C(C)C	none (no result: HCV inh)
CCCS(=O)(=O)c1ncc(Cl)c(C(=O)Nc2c(C(=O)Nc3ccccc3)oc3ccccc23)n1	FMDV inh inconclusive (no result: HCV inh)
CN(C(=O)COC(=O)c1ccccc1SCC(=O)N1CCCC1)c1ccccc1	none
COc1ccc(NC(=O)CN(C)S(=O)(=O)c2cccc3cccnc23)cc1	HCMV inh -66
O=C(O)CCCCCNc1nc(-c2ccccc2)nc2ccccc12	none (no result: VACV mCherry inh, VACV Venus inh)
O=C(CSc1nc2nn(-c3ccccc3)c(=O)c-2c2n1CCCCC2)c1ccc(OC(F)F)cc1	HCV inh 7.9µM (no result: VACV mCherry inh, VACV Venus inh)
CSc1nnc2c3ccccc3n(CCc3ccccc3)c2n1	HCMV inh -98.1, FMDV inh inconclusive, HCV inh inconclusive (no result: VACV mCherry inh, VACV Venus inh)
O=C(OCC1CCCO1)c1ccc2c(c1)N(Cc1cccc(Cl)c1)C(=O)c1ccccc1S2(=O)=O (configuration not stated)	none (no result: HCV inh)
Cc1ccc(S(=O)(=O)N2CCN(C(=O)c3ccc(S(=O)(=O)N4CCCC4)cc3)CC2)cc1	none (no result: VACV mCherry inh, VACV Venus inh)
COc1ccc(NC(=O)Nc2cccc(F)c2)c(OC)c1	none
Cc1ccc(OCCN2CCCC2)cc1	HCV inh inconclusive (no result: VACV mCherry inh, VACV Venus inh)
CCOC(=O)c1cc(-c2ccc(N3CCOCC3)cc2)nn1-c1ccc(F)cc1F	HCV inh 11.2µM
C[C@@H](C(=O)NCC1CC1)[C@@H]1C[C@@]1(C)[C@@H](NC(=O)OCc1ccccc1)c1ccccc1	HCV inh 0.56µM
O=C(CN1C(=O)NC2(CCOc3ccccc32)C1=O)N1CCCCC1 (configuration not stated)	none
CC1=CC(C)(C)N(S(=O)(=O)c2ccc(F)cc2)c2ccccc21	FMDV inh inconclusive, VACV Venus inh inconclusive
COc1ccc(CNC(=O)C(C)Sc2nc(-c3ccccc3)cc(C(F)(F)F)n2)cc1 (configuration not stated)	HCMV inh inconclusive (no result: HCV inh)
CC(C)c1cnc2c(c1SCC(=O)NCc1ccccc1Cl)c(=O)n(C)c(=O)n2C	none (no result: HCV inh)
Cc1ccc(S(=O)(=O)NC(=O)C2(C)CCN2C(=O)Cc2cccs2)nc1 (configuration not stated)	none (no result: HCV inh)
COCCn1c(-c2ccc(OC)cc2)cnc1SCC(=O)Nc1cc(C)on1	HCMV inh -86, FMDV inh inconclusive, HCV inh inconclusive
COc1cc(C(O)CO)ccc1OS(=O)(=O)O (configuration not stated)	HCMV inh -73.4
CCC(=O)N1CCN(c2ccc(Cl)cc2NC(=O)c2ccc([N+](=O)[O-])o2)CC1	HCMV inh inconclusive, VACV mCherry inh inconclusive, FMDV inh inconclusive, VACV Venus inh inconclusive
CCOc1ccc(S(=O)(=O)N2CCCCC2)cc1NC(=O)Cc1cc(OC)c(OC)c(OC)c1	HCMV inh -88 (no result: HCV inh)
Cc1cccc(N2CCC(N3CCN(C4CCCCC4)C(CCO)C3)CC2)c1C (configuration not stated)	HCMV inh -75.3, VACV mCherry inh inconclusive, FMDV inh inconclusive, HCV inh inconclusive
CCCCNC(=O)C(C1CCCCC1)N(CCN(C)C)C(=O)CCCN1C(=O)NC(c2ccc(-c3ccccc3)cc2)C(C(=O)OCc2ccccc2)=C1C (configuration not stated)	HCV inh 10µM (no result: HCMV inh, VACV mCherry inh, FMDV inh, VACV Venus inh)
CCCCn1nnnc1C(c1cc2ccccc2o1)N(Cc1ccccc1)Cc1ccccc1 (configuration not stated)	none (no result: HCV inh)
O=C(Nc1ccc([N+](=O)[O-])cc1)c1cccc([N+](=O)[O-])c1	none (no result: HCV inh)
Cc1ccc(C)c(NC(=O)CN(C)C(=O)c2ccc(COc3ccccc3)cc2)c1	VACV mCherry inh inconclusive (no result: HCV inh)
O=C(c1cccs1)N1CCN(C(=O)c2cccs2)C1=S	HCMV inh inconclusive, VACV mCherry inh inconclusive, FMDV inh 35.5µM, VACV Venus inh inconclusive, HCV inh inconclusive
CCc1cccc2c(-c3ccccc3)nc(SCC(=O)Nc3ccccc3)nc12	HCMV inh inconclusive (no result: HCV inh)
CCOc1cc(N2CCOCC2)c(OCC)cc1NC(=O)c1ccccc1	HCV inh inconclusive
Cc1cc2oc(=O)cc(CSc3nnc(-c4cccs4)o3)c2cc1C(C)C	FMDV inh inconclusive, HCV inh 10µM
O=C(CCc1ccccc1)c1ccc2c(c1)OCCCO2	none (no result: VACV mCherry inh, VACV Venus inh)
CCCn1c2ccccc2c2nnc(SCC(=O)Nc3cc(C)on3)nc21	VACV Venus inh 10µM (no result: VACV mCherry inh)
CN1CCN(C2=C(Cl)C(=O)c3ccccc3C2=O)CC1	VACV mCherry inh inconclusive, FMDV inh 32µM, VACV Venus inh 10µM, HCV inh 7.1µM
CS(=O)(=O)c1ccc(C(=O)NCCN2C(=O)S/C(=C\c3cccnc3)C2=O)cc1[N+](=O)[O-]	HCMV inh -114, FMDV inh 28µM, HCV inh inconclusive (no result: VACV mCherry inh, VACV Venus inh)
O=C1COc2ccccc2C(c2nc3ccccc3[nH]2)N1Cc1ccccc1 (configuration not stated)	none (no result: HCV inh)
CC1CCc2nc(NC(=O)c3cc(C(C)(C)C)nn3C)sc2C1 (configuration not stated)	none (no result: VACV mCherry inh, VACV Venus inh)
Cc1cc(NC(=O)CSCC(=O)Nc2ccccc2Oc2ccccc2)no1	FMDV inh inconclusive, HCV inh inconclusive
CC(Sc1nc(-c2ccccc2)cc(C(F)(F)F)n1)C(=O)NCc1ccco1 (configuration not stated)	HCV inh 11µM
CN(Cc1ccco1)c1nc(-c2ccccc2C(F)(F)F)nc2ccccc12	none (no result: HCMV inh, VACV mCherry inh, VACV Venus inh, HCV inh)
CCc1ccc(-c2cn(-c3nc(C)cc(C)n3)c(=N)o2)cc1	HCMV inh -101, HCV inh 22µM (no result: VACV mCherry inh, VACV Venus inh)
CC(C)(O)C#Cc1ccc(C(=O)NCCN2Cc3ccccc3OC(c3ccccc3F)C2)o1 (configuration not stated)	none (no result: HCMV inh, HCV inh)
Cc1ccc(-c2nnc(Nc3ccc(CC(N)=O)cc3)c3ccccc23)cc1S(=O)(=O)NCCO	none (no result: VACV mCherry inh, VACV Venus inh)
